Results reported in PubChem BioAssay AID1159580 (chemical genetic matrix, 2015).
Where “and” joins values, the source holds several entries; their conditions need not be identical. Equal entries are not always repeated. Screen size: about 5,500 compounds; about 2,000 (36%) were called active. Another 18% or so got no clear call; they are omitted. Cut-off read from the data, not from the text of the source: active = normalized growth mostly below about 0.91 (no sharp cut-off); inconclusive = no clear call, values can overlap the other calls; inactive = mostly above about 0.92. The list shows a part of the results.

Assay: chemical genetic growth profiling, strain panel (AID 1159580);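 note: tested at 20 µM; growth read once vehicle control cultures reached saturation at 30 °C; 1 = growth at the plate median or of vehicle wells; lower values mean less growth of the strain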
Conditions: S. cerevisiae deletion strains, growth OD

Measured: normalized growth

C=C[C@H]1CN2CC[C@H]1C[C@@H]2[C@@H](OC(=O)OCC)c1ccnc2ccc(OC)cc12
inactive: locus YAL013W, strain DEP1, active compounds read low 1 | locus YAL021C, strain ccr4, active compounds read low 0.93 | locus YAL026C, strain drs2, active compounds read low 1.01 | locus YAL030W, strain snc1, active compounds read low 0.989 | locus YBL061C, strain skt5, active compounds read low 0.995 | locus YBR009C, strain hhf1, active compounds read low 0.978 | locus YBR021W, strain FUR4, active compounds read low 0.992 | locus YBR023C, strain chs3, active compounds read low 0.997 | locus YBR171W, strain sec66, active compounds read low 0.995 | locus YBR229C, strain ROT2, active compounds read low 1 | locus YBR231C, strain swc5, active compounds read low 1 | locus YBR279W, strain paf1, active compounds read low 0.997 | locus YCL011C, strain gbp2, active compounds read low 0.969 | locus YCL016C, strain dcc1, active compounds read low 0.955 | locus YCL029C, strain bik1, active compounds read low 1.02 | locus YCL061C, strain MRC1, active compounds read low 0.979 | locus YCL069W, strain vba3, active compounds read low 0.998 | locus YCR088W, strain abp1, active compounds read low 0.999 | locus YDL005C, strain med2, active compounds read low 0.978 | locus YDL035C, strain GPR1, active compounds read low 0.981 | locus YDL040C, strain nat1, active compounds read low 0.994 | locus YDL074C, strain BRE1, active compounds read low 1.03 | locus YDL101C, strain DUN1, active compounds read low 1.02 | locus YDL134C, strain PPH21, active compounds read low 0.991 | locus YDL185W, strain tfp1, active compounds read low 1.02 | locus YDL192W, strain arf1, active compounds read low 1.01 | locus YDR001C, strain nth1, active compounds read low 0.985 | locus YDR069C, strain doa4, active compounds read low 0.979 | locus YDR101C, strain arx1, active compounds read low 1 | locus YDR137W, strain rgp1, active compounds read low 1.01 | locus YDR150W, strain NUM1, active compounds read low 1.01 | locus YDR159W, strain sac3, active compounds read low 1.03 | locus YDR162C, strain NBP2, active compounds read low 1.02 | locus YDR195W, strain ref2 0.956 | locus YDR297W, strain sur2, active compounds read low 1.01 | locus YDR318W, strain mcm21, active compounds read low 1.01 | locus YDR334W, strain swr1, active compounds read low 0.995 | locus YDR335W, strain msn5, active compounds read low 0.983 | locus YDR388W, active compounds read low 1.02 | locus YDR392W, strain spt3, active compounds read low 0.879 | locus YDR502C, strain sam2, active compounds read low 1.01 | locus YEL003W, strain gim4, active compounds read low 0.999 | locus YEL037C, strain rad23, active compounds read low 0.983 | locus YEL061C, strain CIN8 (second series), active compounds read low 0.994 | locus YEL061C, strain CIN8, active compounds read low 1.01 | locus YER015W, strain faa2, active compounds read low 0.989 | locus YER016W, strain bim1, active compounds read low 0.995 | locus YER110C, active compounds read low 1.03 | locus YER111C, strain swi4, active compounds read low 0.991 | locus YER155C, strain BEM2 (second series), active compounds read low 1.01 | locus YER155C, strain BEM2, active compounds read low 1 | locus YER167W, strain BCK2, active compounds read low 0.997 | locus YFR010W, strain ubp6, active compounds read low 1 | locus YGL078C, strain dbp3, active compounds read low 1.01 | locus YGL086W, strain mad1, active compounds read low 1.01 | locus YGL167C, strain pmr1, active compounds read low 0.962 | locus YGL173C, strain kem1, active compounds read low 1.01 | locus YGL227W, strain vid30, active compounds read low 0.994 | locus YGL240W, strain doc1, active compounds read low 1.01 | locus YGL248W, strain PDE1, active compounds read low 1.03 | locus YGL253W, strain hxk2, active compounds read low 1.04 | locus YGR135W, strain pre9, active compounds read low 1.02 | locus YGR229C, strain SMI1, active compounds read low 1.01 | locus YGR252W, strain gcn5, active compounds read low 0.984 | locus YHR013C, strain ard1, active compounds read low 0.951 | locus YHR027C, strain rpn1, active compounds read low 0.983 | locus YHR030C, strain SLT2, active compounds read low 1.01 and 1.08 | locus YHR079C, strain IRE1 (second series), active compounds read low 1.03 | locus YHR079C, strain IRE1, active compounds read low 1.03 | locus YHR094C, strain hxt1, active compounds read low 1.02 | locus YHR129C, strain ARP1, active compounds read low 1.01 | locus YHR142W, strain chs7, active compounds read low 0.973 | locus YHR200W, strain rpn10, active compounds read low 1.02 | locus YIL066C, strain RNR3, active compounds read low 1.01 | locus YIL073C, strain SPO22, active compounds read low 1.04 | locus YIL125W, strain kgd1, active compounds read low 1.02 | locus YIR030C, strain dcg1, active compounds read low 1.02 | locus YJL092W, strain hpr5, active compounds read low 0.992 | locus YJL095W, strain BCK1 (second series), active compounds read low 0.986 | locus YJL095W, strain BCK1, active compounds read low 1.04 and 1.02 | locus YJL115W, strain asf1, active compounds read low 0.966 | locus YJL129C, strain trk1, active compounds read low 1.02 | locus YJL134W, strain LCB3, active compounds read low 1.01 | locus YJL154C, strain vps35, active compounds read low 0.986 | locus YJL164C, strain tpk1, active compounds read low 0.966 | locus YJL166W, strain qcr8, active compounds read low 1 | locus YJL168C, strain set2, active compounds read low 1.03 | locus YJL187C, strain SWE1 (second series), active compounds read low 1.03 | locus YJR043C, strain POL32, active compounds read low 0.996 | locus YJR066W, strain TOR1, active compounds read low 1 | locus YKL009W, strain mrt4, active compounds read low 1.04 | locus YKL068W, active compounds read low 1.02 | locus YKL085W, strain MDH1 (second series), active compounds read low 1.01 | locus YKL085W, strain MDH1, active compounds read low 1.01 | locus YKL160W, strain elf1, active compounds read low 0.96 | locus YKL190W, strain CNB1, active compounds read low 1.01 | locus YKR001C, strain vps1, active compounds read low 1.01 | locus YKR026C, strain gcn3, active compounds read low 0.998 | locus YKR091W, strain srl3, active compounds read low 0.991 | locus YLL001W, strain dnm1, active compounds read low 0.942 | locus YLL026W, active compounds read low 0.985 | locus YLL041C, strain sdh2, active compounds read low 0.976 | locus YLR027C, strain aat2, active compounds read low 1.01 | locus YLR039C, strain RIC1, active compounds read low 1.01 | locus YLR058C, strain SHM2, active compounds read low 1.01 | locus YLR102C, strain apc9, active compounds read low 1.02 | locus YLR113W, strain HOG1, active compounds read low 1.01 | locus YLR221C, strain rsa3, active compounds read low 1.04 | locus YLR258W, strain gsy2, active compounds read low 0.973 | locus YLR262C, strain YPT6 (second series), active compounds read low 1 | locus YLR262C, strain YPT6, active compounds read low 1.05 | locus YLR268W, strain sec22, active compounds read low 1.02 | locus YLR320W, strain mms22, active compounds read low 1.07 | locus YLR330W, strain CHS5, active compounds read low 1.01 | locus YLR342W, strain FKS1 (second series), active compounds read low 0.998 | locus YLR342W, strain FKS1, active compounds read low 0.995 | locus YLR357W, strain rsc2, active compounds read low 0.962 | locus YLR370C, strain arc18, active compounds read low 0.99 | locus YLR371W, strain rom2, active compounds read low 1.02 | locus YLR384C, strain iki3, active compounds read low 0.997 | locus YLR418C, strain cdc73, active compounds read low 1.02 | locus YML016C, strain PPZ1, active compounds read low 1.01 | locus YML032C, strain rad52, active compounds read low 1.02 | locus YML120C, strain ndi1, active compounds read low 0.973 | locus YML124C, strain tub3, active compounds read low 1.02 | locus YMR058W, strain fet3, active compounds read low 0.989 | locus YMR078C, strain ctf18, active compounds read low 1.02 | locus YMR125W, strain sto1, active compounds read low 0.963 | locus YMR129W, active compounds read low 0.997 | locus YMR205C, strain PFK2, active compounds read low 0.951 | locus YMR223W, strain ubp8, active compounds read low 1.01 | locus YMR231W, strain pep5, active compounds read low 1 | locus YMR263W, strain SAP30, active compounds read low 1.03 | locus YMR307W, strain GAS1, active compounds read low 0.905 | locus YNL067W, strain RPL9B, active compounds read low 1.05 | locus YNL071W, strain lat1, active compounds read low 0.997 | locus YNL183C, strain NPR1, active compounds read low 0.986 | locus YNL209W, strain ssb2, active compounds read low 0.983 | locus YNL233W, strain BNI4, active compounds read low 1.03 | locus YNL248C, strain rpa49, active compounds read low 1.02 | locus YNL250W, strain rad50, active compounds read low 1.01 | locus YNL271C, strain bni1, active compounds read low 1.04 | locus YNL298W, strain CLA4, active compounds read low 1.03 | locus YNL307C, strain MCK1, active compounds read low 1.02 | locus YNL322C, strain KRE1 (second series), active compounds read low 0.988 | locus YNR049C, strain mso1, active compounds read low 0.989 | locus YNR052C, strain pop2, active compounds read low 1.02 | locus YOL006C, strain TOP1, active compounds read low 1.14 | locus YOL012C, strain htz1 1.23 | locus YOL147C, strain pex11, active compounds read low 1.02 | locus YOR001W, strain rrp6, active compounds read low 1.01 | locus YOR061W, strain CKA2, active compounds read low 1.02 | locus YOR069W, strain VPS5, active compounds read low 1.01 | locus YOR070C, strain gyp1, active compounds read low 1.03 | locus YOR080W, strain dia2, active compounds read low 0.988 | locus YOR083W, strain WHI5, active compounds read low 0.963 | locus YOR106W, strain vam3, active compounds read low 0.934 | locus YOR136W, strain idh2, active compounds read low 1.02 | locus YOR144C, strain elg1, active compounds read low 1.02 | locus YOR184W, strain ser1, active compounds read low 1.02 | locus YOR231W, strain MKK1, active compounds read low 1.03 | locus YOR265W, strain rbl2, active compounds read low 0.996 | locus YOR270C, strain vph1, active compounds read low 1.07 | locus YOR290C, strain snf2, active compounds read low 0.94 | locus YOR316C, strain cot1, active compounds read low 1.02 | locus YPL051W, strain arl3, active compounds read low 0.983 | locus YPL078C, strain atp4, active compounds read low 0.946 | locus YPL106C, strain sse1, active compounds read low 0.934 | locus YPL240C, strain hsp82, active compounds read low 0.998 | locus YPL256C, strain CLN2, active compounds read low 1.09 | locus YPR119W, strain clb2, active compounds read low 1.01 | locus YPR141C, strain kar3, active compounds read low 1.01 | locus YPR163C, strain tif3, active compounds read low 1.03 | locus YPR167C, strain met16, active compounds read low 1.02 | strain wtn01, active compounds read low 1.04
